A selection: hits, their analogues and other compounds. The true share with any hit is near 2.1%.
aSyn rescue – rescues yeast growth from alpha-synuclein toxicity. AID 652106. Potency, µM (top dose mostly 46.1 µM), hits mostly activators. actives 0.14% (n = 370,000). Yeast expressing alpha-synuclein, growth rescue, BacTiter-Glo, 24 h; further: nearly all actives have a fitted effect of over 65% in size
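Screening used galactose-induced yeast with toxic alpha-synuclein levels, exposed to compound for 24 hr at 30 deg C. Cell growth, read with BacTiter-Glo luminescence, gave the measured signal.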
TDP43 rescue – inhibitors of TDP-43 toxicity in yeast. AID 652104. actives 1.8% (n = 410,000). TDP-43 expressing yeast growth rescue, BacTiter-Glo, 24 h. Potency, µM (series often up to 46.1 µM), usual class: activators; further: nearly all actives have a fitted effect of over 50% in size
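Yeast cells expressing TDP-43 under galactose induction are exposed to compounds for 24 hr at 30 deg C. BacTiter-Glo luminescence measures growth, so protective compounds score as activators.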
Abeta rescue – compounds reversing amyloid beta toxicity in yeast. actives 0.063% (n = 410,000). AID 1347071. Potency, µM (titrated, usually from 46.1 µM), hits mostly activators. yeast expressing A-beta42, growth rescue, OD600, 48 h; response scale: 0% DMSO, 100% iron-clioquinol control; further: nearly all actives have a fitted effect of over 55% in size
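Yeast A-beta toxicity model in growth medium with pinned compounds, 48 h at 30 C; growth read as absorbance at 600 nm. Normalized to FeCl3/clioquinol equimolar mix (positive) and DMSO (negative).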
FUS yeast rescue – suppressors of FUS proteinopathy in yeast | S. cerevisiae FUS-expressing, growth rescue, OD600, 24 h | Potency, µM (top dose mostly 76.6 µM), most hits filed as activators | actives 0.24% (n = 390,000) | AID 1347120; further: nearly all actives have a fitted effect of over 55% in size
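S. cerevisiae expressing FUS from galactose induction served as the toxicity model. Growth after 24hr at 30C, read as absorbance at 600 nm, indicates suppression of toxicity; compounds dosed at several concentrations.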
A number is an active result; – = inactive; ? = inconclusive; · = not tested or not shown. The call rests on the fitted dose curve; in most records, active means well fitted curve in the direction sought with a large enough effect; inconclusive means small, poorly fitted or top-dose-only effect, or another doubt; inactive means no such curve, though single readings can be large; an effect the other way counts as inactive or inconclusive.

SMILES	aSyn rescue	TDP43 rescue	Abeta rescue	FUS yeast rescue
CN(N)c1nc(-c2ccccc2)cc(-c2ccccc2)n1	–	11µM	–	–
CCn1c(CN2c3ccccc3Sc3ccccc32)n[nH]c1=S	–	–	16µM	–
CSc1ccccc1OCc1cc(C(=O)NCc2cnc(C)cn2)no1	–	11µM	–	–
CCCCCCCCN1C(=O)[C@H](CC(=O)NCc2ccc(OC)c(OC)c2)C[C@@]2(C(=O)OCC)CCC=C12	–	28µM	–	?
O=C(OCC(=O)N1CCCC1=O)c1nc(Cl)c(Cl)c(Cl)c1Cl	–	25µM	–	–
CCCCOc1ccc(C(=O)Oc2cc(C)[nH]c(=O)c2[N+](=O)[O-])cc1	–	18µM	–	–
COc1ccccc1-c1cc(C(F)(F)F)nc(S(=O)(=O)CCCC(=O)Nc2ccccc2F)n1	·	–	–	–
Cc1cc(C)c(NC(=O)CS)c(Cl)c1	–	–	–	–
CN1/C(=C\C(=O)COC(=O)CN2C(=O)C3CC=CCC3C2=O)C(C)(C)c2ccccc21 (stereo unspecified)	–	–	–	–
c1ccc(Nc2scc(-c3ccccc3)[n+]2Cc2ccco2)cc1	–	20µM	–	–
CCOC(=O)c1ccc(NC(=O)CC2C(=O)N(c3ccc(F)cc3)C(=O)N2Cc2ccc3c(c2)OCO3)cc1 (stereo unspecified)	·	–	–	39.8µM
Nc1[nH]ncc1N=Nc1ccc(Cl)cc1	–	18µM	–	–
CCOc1nc(NCCO)nc(NCCC2=CCCCC2)n1	–	–	–	–
Fc1ccc(C2=CSC3=NCCN23)cc1	–	–	–	–
COc1ccc(CN(Cc2cc3cc(OC)c(OC)cc3[nH]c2=O)C(=O)NC2CCCCC2)cc1	–	–	–	–
Cc1ccc(C)c(N2CCN(C(=O)c3cccc(-n4c(C)nc5cccnc54)c3)CC2)c1	·	–	–	?
CC1(Cc2cc(Cl)ccc2C(F)(F)F)C(=O)Nc2c(Cl)cccc21 (stereo unspecified)	–	–	–	–
CC(C)(C)c1ccc(Oc2nc3ccccn3c(=O)c2/C=C(\C#N)c2nc3ccccc3s2)cc1	·	–	–	–
O=C(Cc1ccccc1)N(Cc1cccnc1)c1nc2c(F)cccc2s1	·	?	–	–
CCCCCCCCOc1ccc(C(=O)O)cc1	–	–	–	–
O=C(NCCc1ccccc1)c1ccc(-c2ccccc2C(F)(F)F)o1	–	–	–	–
COc1cc(OC)cc(-c2c(-c3cccs3)c3cc(-c4ccc(CN5CCOCC5)cc4)ccc3n2C)c1	–	22µM	–	?
O=C(NCc1ccc(F)cc1)c1ccc(CSCc2cccc(Cl)c2)o1	·	22µM	–	?
Fc1ccc(NCc2cccnc2)cc1F	–	–	–	–
Cc1ccc(CNC(=O)c2ccc(N3CCC4(CC3)CC(c3cccc(Br)c3)=NO4)c(NC(=O)c3ccco3)c2)cc1	–	–	–	?
SMILES	aSyn rescue	TDP43 rescue	Abeta rescue	FUS yeast rescue
CCc1cc(SC#N)cc(C)c1N	–	18µM	–	–
COc1ccc(-c2cc(-c3ccccc3)nc3ncnn23)cc1	–	14µM	–	–
O=S(=O)(c1ccc(F)cc1)N1CN(Cc2ccco2)c2nc3ccccc3nc21	–	–	–	16µM
O=C(O)c1ccccc1-c1ccccc1C(=O)Nc1cccc(Br)c1	–	–	–	–
CCOc1ccc(-c2cc(C(F)(F)F)c(C#N)c(SCC(=O)Nc3ccccc3)n2)cc1	·	–	–	–
Cc1[nH]nc(Nc2ccc(C(C)C)cc2)c1[N+](=O)[O-]	–	13µM	–	–
COc1cc(Cl)c(NS(=O)(=O)c2ccc(-c3ccc(=O)[nH]n3)o2)c(OC)c1	–	–	–	–
COc1ccc(C(=O)N2N=C(c3cccs3)CC2c2ccccc2O)cc1 (stereo unspecified)	18µM	–	–	–
CCOc1ccc2c3c(c(=O)oc2c1OCC)CCCC3	–	22µM	–	–
CCN1CCN(C(=O)CCS(=O)(=O)c2cc3c(cc2Cl)NC(=O)CO3)CC1	–	–	–	–
COc1ccc(-c2nc3ccccc3n2Cc2ccc(C)cc2)cc1	–	–	?	–
Oc1ccc(N2CCN(c3ncnc4sc(-c5ccccc5)cc34)CC2)cc1	?	11µM	–	?
Cc1nnc(SCC(=O)NCc2ccccc2F)c2nn(-c3ccc(Cl)cc3)c(C)c12	–	–	–	–
